In article PMC5540273 (PLoS ONE, 2017):

What was measured:
Conditions in all cases: concentration: 1 μM, replicates: in singlicate; n = 1
AAK1 = tested on: AAK1
ABL1-nonphosphorylated = tested on: ABL1-nonphosphorylated
ABL1-phosphorylated = tested on: ABL1-phosphorylated
ABL2 = tested on: ABL2
ACVR1B = tested on: ACVR1B
ACVR1 = tested on: ACVR1
ACVR2A = tested on: ACVR2A
ACVR2B = tested on: ACVR2B
ACVRL1 = tested on: ACVRL1
ADCK3 = tested on: T1, ADCK3
T1 construct: gene CABC1

ADCK4 = tested on: ADCK4
AKT1 = tested on: AKT1
AKT2 = tested on: AKT2
AKT3 = tested on: AKT3
ALK = tested on: ALK
AMPK-alpha1 = tested on: T2, AMPK-alpha1
T2 construct: gene PRKAA1

AMPK-alpha2 = tested on: T3, AMPK-alpha2
T3 construct: gene PRKAA2

ANKK1 = tested on: ANKK1
ARK5 = tested on: T4, ARK5
T4 construct: gene NUAK1

ASK1 = tested on: T5, ASK1
T5 construct: gene MAP3K5
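Also: KINOMEscan kinase panel screen.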

SMILES | %Inh (AAK1) | %Inh (ABL1-nonphosphorylated) | %Inh (ABL1-phosphorylated) | %Inh (ABL2) | %Inh (ACVR1B) | %Inh (ACVR1) | %Inh (ACVR2A) | %Inh (ACVR2B) | %Inh (ACVRL1) | %Inh (ADCK3) | %Inh (ADCK4) | %Inh (AKT1) | %Inh (AKT2) | %Inh (AKT3) | %Inh (ALK) | %Inh (AMPK-alpha1) | %Inh (AMPK-alpha2) | %Inh (ANKK1) | %Inh (ARK5) | %Inh (ASK1)
Nc1ncc(-c2cn[nH]c2)c2scc(-c3ccc4c(c3)CCN4C(=O)Cc3ccccc3)c12 [GSK2593067] | 52% | 99.2% | 81% | 89% | 0% | 0% | 0% | 16% | 0% | 0% | 0% | 0% | 2% | 0% | 0% | 11% | 16% | 1% | 26% | 5%
Cc1ccccc1CC(=O)N1CCc2cc(-c3cn(C)c4ncnc(N)c34)ccc21 [GSK2603346] | 3% | 50% | 25% | 29% | 0% | 0% | 0% | 65% | 11% | 3% | 3% | 0% | 4% | 0% | 20% | 18% | 23% | 0% | 42% | 30%
Cc1ccc(NC(=O)c2ccc(Cl)c(Cl)c2)cc1-c1ccc(C(=O)Nc2ccncc2)cc1 [GSK1398460] | 8% | 26% | 4% | 41% | 0% | 6% | 0% | 2% | 0% | 9% | 20% | 0% | 15% | 0% | 41% | 21% | 21% | 18% | 10% | 16%
CCNc1nccc(-c2c(-c3ccc(F)cc3)ncn2C2CCN(C)CC2)n1 | 20% | 30% | 7% | 0% | 0% | 0% | 0% | 0% | 0% | 12% | 8% | 4% | 0% | 0% | 0% | 0% | 0% | 0% | 0% | 15%
CS(=O)(=O)c1cccc(CNc2nc(Nc3ccc4c(c3)CCC(=O)N4)ncc2C(F)(F)F)c1 | 21% | 54% | 16% | 0% | 0% | 0% | 0% | 0% | 0% | 0% | 4% | 0% | 0% | 0% | 0% | 7% | 0% | 3% | 86% | 0%
c1ccc(Oc2ccc(Nc3ccnc4cc(-c5ccc(CN6CCCCC6)o5)ccc34)cc2)nc1 [GW567143] | 0% | 85% | 24% | 24% | 0% | 0% | 32% | 0% | 0% | 0% | 8% | 0% | 14% | 0% | 26% | 0% | 0% | 9% | 12% | 0%
CC(C)c1nc(-c2ccc(F)c(NS(=O)(=O)c3c(F)cccc3F)c2)c(-c2ccnc(Nc3ccc(N4CCOCC4)nc3)n2)s1 [GSK1804250] | 7% | 99.8% | 98.8% | 99.3% | 91.9% | 87% | 0% | 75% | 52% | 99.4% | 88% | 0% | 13% | 2% | 26% | 59% | 69% | 23% | 21% | 0%
Cc1cccc(Nc2nc(N[C@H]3CCCC[C@H]3N)ncc2C(N)=O)c1.Cl [GSK986310] | 55% | 0% | 8% | 24% | 0% | 5% | 0% | 11% | 0% | 17% | 29% | 0% | 28% | 0% | 61% | 39% | 29% | 95.7% | 40% | 0%
Fc1cc(Cl)ccc1Nc1ccnc2cc(-c3ccc(CN4CCSCC4)o3)ccc12 [GW560106] | 4% | 95.9% | 98.7% | 89% | 21% | 84% | 14% | 91% | 49% | 3% | 31% | 0% | 2% | 0% | 28% | 3% | 18% | 14% | 13% | 0%
